Measurements published in PubChem BioAssay (NCATS).
Several values for one entry are separate records, joined by “and”; a condition that tells them apart may be missing. Identical values can stand only once. Inconclusive results are not listed. Activity calls are given as the source filed them. Unless noted, the call rests on the fitted dose curve; in most records, active means well fitted curve in the direction sought with a large enough effect; inconclusive means small, poorly fitted or top-dose-only effect, or another doubt; inactive means no such curve, though single readings can be large; an effect the other way counts as inactive or inconclusive.

Assays:
[1] = Cell Viability - HUV-EC-C (AID 542);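 further: cells exposed to compound for 40 hours; nearly all actives have a fitted effect of over 35% in size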; further: potency means the concentration at half of the fitted maximal effect; on activity change, negative = cytotoxicity: on the % scale 0 is the no-effect control and ±100 the full control effect
How it was run: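 Concentration-dependent ATP loss in HUV-EC-C cells is the measure. Exposure lasts 40 hr at 37 °C; luminescence follows CellTiter-Glo addition, and Hill fits give AC50.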

[2] = Cell Viability - Renal Proximal Tubule (AID 545); conditions: renal proximal tubule cells viability, primary cells of rat origin; activity change, negative = cytotoxicity: at 91.7 µM (top of the series);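 further: cells exposed to compound for 40 hours; nearly all actives have a fitted effect of over 40% in size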; further: potency means the concentration at half of the fitted maximal effect;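 on activity change, negative = cytotoxicity: 0% = DMSO only and -100% = 100 µM tamoxifen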
How it was run: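 Primary rat renal proximal tubule cells (1000/well) were treated with compounds for 40 hr at 37 °C in complete medium. Intracellular ATP was measured by CellTiter-Glo luminescence, and AC50 values came from Hill-equation fits of concentration-response data.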

[3] = MultiTox-Fluor Cytotoxicity Assay - LYMP1-003 - Dead Cells (AID 961);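 further: cells exposed to compound for 16 h at 37 °C; nearly all actives have a fitted effect of over 70% in size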; further: potency means the concentration at half of the fitted maximal effect
How it was run: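 Acute toxicity is scored as increased dead-cell protease activity in human lymphoblastoid LYMP1-003 cells after 16 h compound exposure in complete culture medium. Activity is normalized to DMSO basal and 15 uM tetraoctylammonium bromide as full response.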

[4] = Cell Viability - LYMP2-002 (AID 977);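 further: compound exposure lasted 24 h at 37 °C; plate controls were DMSO only for no effect and 92 µM tetraoctylammonium bromide for full effect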
How it was run: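 In this qHTS viability screen, 2500 human lymphoblastoid cells per well receive compound for 24 hr at 37 C, and luciferase-based ATP luminescence gives the viability signal. Tetraoctylammonium bromide serves as positive control.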

[5] = qHTS assay for small molecule antagonists of retinoid X receptor alpha signaling (AID 588546; active means well fitted inhibition curve with a large enough effect in the signal ratio, with a control signal flat, not every such curve was filed as active; the % refers to the signal ratio; further: potency means the concentration at half of the fitted maximal effect;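 on max response: cells stimulated with 9-cis-retinoic acid as agonist; on the % scale 0 is the no-effect control and ±100 the full control effect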); conditions: HEK293T RXRa-UAS-bla, beta-lactamase ratio, antagonist mode; measured here: W530 green channel, cytotoxicity proxy
How it was run: (§1)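 Beta-lactamase reporter inhibition, read as CCF4 fluorescence ratio (ex 405, em 460/530 nm) after 2 h at RT. HEK293T UAS-bla cells, 2500/well, were stimulated with 9-cis-RA at 500 or 100 nM final alongside test compound for 18 h at 37 C.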

[6] = biological target: Retinoic acid receptor RXR-alpha (Homo sapiens) (UniProt P19793); experiment: as above; conditions: HEK293T RXRa-UAS-bla, beta-lactamase ratio, antagonist mode
How it was run: as §1

[7] = qHTS assay for environmental chemicals that activate the Aryl hydrocarbon Receptor (AhR) signaling pathway (AID 651777); conditions: 1A2-DRE human hepatoma cells, luciferase, 24 h; activation: stronger effect = higher value; further: nearly all actives have a fitted effect of over 15% in size; further: potency means the concentration at half of the fitted maximal effect; on activation: % of control where 0% means no effect
How it was run: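 AhR activation is scored as a rise in luciferase from a stable DRE–CYP1A2 promoter construct in human hepatoma cells. Treatment lasts 24 hr at 37 C; detection uses One-Glo after 30 min at room temperature.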

[8] = Cell Viability - BJ (AID 421; calls by dose curve;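 further: potency means the concentration at half of the fitted maximal effect; cells exposed to compound for 40 hours at 37 °C before readout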); conditions: BJ fibroblast viability, qHTS
How it was run: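 Quantitative HTS: ATP depletion in BJ cells after 40 hr compound exposure in complete culture medium, detected with CellTiter-Glo; AC50 from standard Hill fits.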

[9] = Cell Viability - HepG2 (AID 433; calls by dose curve;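 further: potency means the concentration at half of the fitted maximal effect; cells exposed to compound for 40 hours; potency for ATP loss meaning cytotoxicity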); conditions: qHTS
How it was run: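 HepG2 hepatocellular carcinoma cells (1500/well) were treated with compounds for 40 h at 37 °C in complete medium; intracellular ATP was read by CellTiter-Glo luminescence. Data were normalized to DMSO and 100 uM tamoxifen, and AC50 came from Hill fits.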

[10] = Cell Viability - Mesenchymal (AID 546); conditions: mesenchymal cells viability, qHTS; activity change, negative = cytotoxicity: at 91.7 µM (top of the series);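 further: cells exposed to compound for 40 hours before reading; 0% = DMSO only and -100% = 100 µM tamoxifen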
How it was run: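 In this qHTS cytotoxicity format, glomerulus-derived human mesenchymal kidney cells received compound for 40 hr, then luciferase-based ATP quantitation. Concentration-response data were fitted with the Hill equation.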

[11] = Cell Viability - LYMP2-003 (AID 965);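 further: cells exposed to compounds for 24 h before reading; nearly all actives have a fitted effect of over 50% in size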; further: potency means the concentration at half of the fitted maximal effect;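 on activity change, negative = cytotoxicity: 0% = DMSO only and full effect = 92 µM tetraoctylammonium bromide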
How it was run: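 Human lymphoblastoid cells (2500/well) were pre-incubated 5 hr at 37 C, then exposed to compounds over a concentration range for 24 hr at 37 C. Intracellular ATP was read by CellTiter-Glo luminescence; AC50 came from Hill-equation fits.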

[12] = Cell Viability - LYMP2-011 (AID 969); further: nearly all actives have a fitted effect of over 60% in size; further: potency means the concentration at half of the fitted maximal effect
How it was run: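 Cells seeded at 2500 per well rest 5 hr before compound addition, then incubate 24 hr at 37 C. CellTiter-Glo reagent is added for 30 min at room temperature before luminescence detection.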

[13] = Cell Viability - LYMP2-013 (AID 970); further: nearly all actives have a fitted effect of over 55% in size; further: potency means the concentration at half of the fitted maximal effect
How it was run: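 In complete culture medium, human lymphoblastoid cells were dosed for 24 hr at 37 C, with tetraoctylammonium bromide (6.4pM to 92 uM) as positive control. Viability reflects luciferase-based ATP signal; AC50 derived from concentration-response curves.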

[14] = Cell Viability - LYMP2-023 (AID 975); further: nearly all actives have a fitted effect of over 55% in size; further: potency means the concentration at half of the fitted maximal effect;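 on activity change, negative = cytotoxicity: cellular ATP measured by luciferase luminescence as viability proxy; plate controls were DMSO only for no effect and 92 µM tetraoctylammonium bromide control for full effect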
How it was run: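 In this qHTS, ATP-based luciferase luminescence (CellTiter-Glo) is quantified in human lymphoblastoid cells after 24 hr compound treatment at 37 C; tetraoctylammonium bromide serves as positive control. Concentration-response curves are Hill-fitted to give AC50.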

[15] = Cell Viability - LYMP2-008 (AID 980); further: nearly all actives have a fitted effect of over 60% in size; further: potency means the concentration at half of the fitted maximal effect; on activity change, negative = cytotoxicity: on the % scale 0 is the no-effect control and ±100 the full control effect
How it was run: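 Measured: ATP-dependent luminescence, proportional to viable cell number, in human lymphoblastoid cells treated 24 hr with compound in complete culture medium. Values are AC50s from Hill-equation modelling of qHTS titrations.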

[16] = Cell Viability - LYMP2-014 (AID 983); further: nearly all actives have a fitted effect of over 50% in size; further: potency means the concentration at half of the fitted maximal effect;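 on activity change, negative = cytotoxicity: plate controls were DMSO only for no effect and 92 µM tetraoctylammonium bromide for full effect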
How it was run: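 Quantitative HTS in lymphoblastoid cells: 24 hr compound exposure, then CellTiter-Glo ATP luminescence. Positive control was tetraoctylammonium bromide, 6.4pM to 92 uM.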

[17] = Cell Viability - LYMP2-016 (AID 984); further: nearly all actives have a fitted effect of over 55% in size; further: potency means the concentration at half of the fitted maximal effect; on activity change, negative = cytotoxicity: on the % scale 0 is the no-effect control and ±100 the full control effect
How it was run: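 Human lymphoblastoid cells (LYMP2-016), 2500/well in complete medium, preincubated 5 hr at 37 C, then compound-treated 24 hr at 37 C. Intracellular ATP read by CellTiter-Glo luminescence after 30 min at room temperature; AC50 from Hill-equation concentration-response fits.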

[18] = Cell Viability - LYMP2-026 (AID 989); further: nearly all actives have a fitted effect of over 50% in size; further: potency means the concentration at half of the fitted maximal effect
How it was run: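 Acute toxicity screen in complete culture medium, with 24 hr compound exposure at 37 C. Viability read as cellular ATP via luciferase reaction, with tetraoctylammonium bromide (6.4pM to 92 uM) as positive control.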

[19] = Cell Viability - LYMP1-002 - Assay at 40 hr (AID 994); further: nearly all actives have a fitted effect of over 60% in size; further: potency means the concentration at half of the fitted maximal effect
How it was run: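 Concentration-dependent ATP loss after 40 hr treatment at 37 C defined toxicity; AC50 values were obtained by fitting the standard Hill equation.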

[20] = Cell Viability - LYMP2-025 (AID 976);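 further: plate controls were DMSO only for no effect and tetraoctylammonium bromide control for full effect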
How it was run: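 Luminescent ATP readout after 24 hr treatment of a human lymphoblastoid line (LYMP2-025, 2500 cells/well, 37 C). Reagent developed 30 min at room temperature; AC50 fitted with the Hill equation.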

Chain of Retinoic acid receptor RXR-alpha (Homo sapiens) (P19793 whole entry, looked up): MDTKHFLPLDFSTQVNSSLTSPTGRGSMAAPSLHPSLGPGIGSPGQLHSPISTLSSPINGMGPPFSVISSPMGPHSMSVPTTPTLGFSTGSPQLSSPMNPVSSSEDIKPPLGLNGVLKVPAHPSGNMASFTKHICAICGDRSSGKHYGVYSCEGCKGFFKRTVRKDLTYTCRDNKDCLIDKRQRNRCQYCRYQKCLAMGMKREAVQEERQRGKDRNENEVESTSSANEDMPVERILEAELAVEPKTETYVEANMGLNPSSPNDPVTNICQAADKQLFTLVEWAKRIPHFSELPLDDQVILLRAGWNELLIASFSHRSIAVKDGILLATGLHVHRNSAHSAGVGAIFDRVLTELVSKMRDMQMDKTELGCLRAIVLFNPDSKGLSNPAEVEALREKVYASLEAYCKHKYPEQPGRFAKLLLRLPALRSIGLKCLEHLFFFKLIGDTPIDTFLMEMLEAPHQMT

Cc1c(C(=O)O)c(O)cc2c1C(=O)c1c(O)c([C@H]3O[C@H](CO)[C@@H](O)[C@H](O)[C@H]3O)c(O)c(O)c1C2=O
-15.8%: max response [5]
inactive: Potency [3] | Potency [4] | max response [6] 21% | activation [7] -4.11%
active: Potency [1] 31.6 µM | Potency [2] 31.6 µM

Nc1ccc(N)c(Cl)c1
inactive: Potency [8] > 92 µM | Potency [9] > 92 µM | Potency [1] | Potency [10] | Potency [3] | Potency [11] | Potency [12] | Potency [13] | Potency [14] | Potency [4] | Potency [15] | Potency [16] | Potency [17] | Potency [18] | max response [6] 9.54%
4.58%: max response [5]

CN(C)c1ccc(C(=N)c2ccc(N(C)C)cc2)cc1
inactive: activation [7] 13.1%
active: Potency [9] 57 µM | Potency [3] 50.1 µM | Potency [16] 39.8 µM

C/C=C/C=C/C=O
active: Potency [11] 39.8 µM | Potency [12] 50.1 µM | Potency [13] 39.8 µM | Potency [14] 50.1 µM | Potency [15] 39.8 µM | Potency [16] 39.8 µM | Potency [17] 50.1 µM | Potency [18] 39.8 µM
inactive: Potency [8] > 92 µM | Potency [9] > 92 µM | Potency [1] | Potency [10] | Potency [19] | activation [7] 0.0819%

Cc1ccc(S(N)(=O)=O)cc1
inactive: Potency [8] > 92 µM | Potency [9] > 92 µM | Potency [1] | Potency [2] | Potency [10] | Potency [3] | Potency [11] | Potency [12] | Potency [13] | Potency [14] | Potency [20] | Potency [4] | Potency [15] | Potency [16] | Potency [17] | Potency [18] | Potency [19] | max response [6] 8.77% and 1.7% | activation [7] -0.842%
-1.11% and -7.98%: max response [5]

Cc1ccc(O)c(N)c1
inactive: Potency [8] > 92 µM | Potency [9] > 92 µM | Potency [1] | Potency [2] | Potency [10] | Potency [3] | Potency [20] | Potency [4] | Potency [18] | max response [6] 11.9%
-2.88%: max response [5]
active: Potency [11] 79.4 µM | Potency [13] 79.4 µM | Potency [7] 50.1 µM

Cc1c2ccccc2c(C)c2c1ccc1ccccc12
inactive: Potency [10] | Potency [11] | Potency [12] | Potency [13] | Potency [14] | Potency [20] | Potency [4] | Potency [15] | Potency [16] | Potency [17] | Potency [18]
-10.9%: max response [5]
active: Potency [8] 13.8 µM | Potency [3] 39.8 µM | Potency [6] 8.91 µM

Oc1ccc(O)c2c(O)cccc12
inactive: Potency [8] > 92 µM | Potency [9] > 92 µM | Potency [1] | Potency [2] | Potency [10] | Potency [3] | Potency [20] | Potency [19] | max response [6] -1.49%
-12.8%: max response [5]

CCOc1ccc2nc(N)sc2c1
-8.45%: max response [5]
active: Potency [7] 10 µM
inactive: Potency [8] > 92 µM | Potency [9] > 92 µM | Potency [1] | Potency [2] | Potency [10] | Potency [3] | Potency [11] | Potency [12] | Potency [13] | Potency [14] | Potency [20] | Potency [4] | Potency [15] | Potency [16] | Potency [17] | Potency [18] | Potency [19] | max response [6] -7.66%

O=C(OCC1CO1)C1CCCCC1C(=O)OCC1CO1 (centres undefined)
active: Potency [11] 50.1 µM | Potency [19] 39.8 µM
inactive: Potency [8] > 92 µM | Potency [9] > 92 µM | Potency [1] | Potency [2] | Potency [10] | Potency [20] | activation [7] 0.749%

O=C(O)c1ccc([N+](=O)[O-])cc1
-8.75% and -3.59%: max response [5]
inactive: Potency [8] > 92 µM | Potency [9] > 92 µM | Potency [1] | Potency [2] | Potency [10] | Potency [3] | Potency [11] | Potency [12] | Potency [13] | Potency [14] | Potency [20] | Potency [4] | Potency [15] | Potency [16] | Potency [17] | Potency [18] | Potency [19] | max response [6] 3.05% and 5.55% | activation [7] 0.333% and 2.14%
